The assay concerns RARg homodimer (NR concentration 270 nM). Description: PBM binding z-score (relative to random genomic background probes); higher = stronger binding; sequences stand for … in GC…GCGATTGACAGCGTAGAATGAAGG
Put shortly: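 Binding z-scores were set against random background probes. The data came from custom Agilent 4×180K protein-binding microarrays carrying double-stranded probes with 34-nt variable regions, incubated 1 h with ligand-free nuclear receptor dimers. Partner-specific antibodies detected binding, and scanned fluorescence was regression-normalized.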
Turning to CCTTACGGGTCAAGGTTTTAGCACGGGTGGTACG, the PBM binding z-score came to 4.4.
As for ATCGAAAGGTCGTGAGGTGAGTGTACAGAAAGGC, the figure is 4.11; as for TCTTGTAGATCGGCAGGTTAAGAAAGCTGGCCAA, -0.399; as for ATCTCTAGGTAACAAGTTCAGTGTAAGAGAGGAC, 1.49.
The sequence ATATGTAGGTTACATCCCGGTCATTCAGGCTATG displayed a PBM binding z-score of 1.76.
In the case of GCAGACAGGTGAGACGCAGGTAACTCAGGGTGGC, the PBM binding z-score was determined as 0.034.
TAGCCTAGGTCAGGTCGGGCCAGTATACGCTATA had a PBM binding z-score of 4.12.
As for GGAACGAGGGCAAAGTTGATCGCATCTGTCGACG, the figure is 1.8; as for TGAATGAGGTTATAAGATCAGCGAACGTTGCAAA, 1.05.
As for CGAAGGAGGGCATGAGTTGATAGCAAATGCCGAT, the figure is 1.45; as for CAAACTAGGTCACGAAAGGTCAATGTCGAATGAC, 8.51; as for GTACCACGGTGAATAGGTCGTTGATGAGTAGGCG, 0.261.
Take CCTTACGTGTCACTCCAGGTTATAGCATCGGAGT: the PBM binding z-score turned out to be 1.27.
Regarding TGACCAAGGTGAGCTGAGGTCGTTGATCCAACTC, the PBM binding z-score was found to be 1.17.
As for TTACCAAGGCGAGCTGAGGTCGTTGATCCAACTC, the figure is -0.299.
As for ATACCAAGGTGGTCGTGAGGTCGTTGATACTAAC, the PBM binding z-score is 0.566.
As for AGAATGAGGTTATACGTAGATCAGGGGAGAAAGT, the figure is 1.26.
GCTAGTTGATCAGTAAAAGGTCACACACCGGTCG yielded a PBM binding z-score of 4.68.
CAAACTAGGTCACCGGAAGTTCAAAGTCCGCATG: the PBM binding z-score was 6.24.
For GGAACGAGGGCAAAGATGATAGCATCTGTCGACG the value was 1.59.
As for TAGTCTAGGTCATGGGCCAGTATACCACGCGAAC, the figure is 4.4.
Turning to CGTCCAACGTCAGAGAGGTCAGTGAATGCCGAGT, the PBM binding z-score is 3.06.

The values are drawn from the supplement of paper PMC6555819.
